Where “and” joins values, the source holds several entries; their conditions need not be identical. Identical values can stand only once. Some structures have more than one record in an assay (separate samples or runs), and their calls can disagree. Calls of active or inactive are those of the source. How the source made its calls: active means hit-call score of the fitted dose curve at least 0.9, where 1 is the maximum; inactive means score below 0.9.
Columns and labels:
[1] = ATG_PBREM_CIS: Attagene CIS-FACTORIAL HepG2 Assay for human Phenobarbital-responsive Enhancer Module (PBREM) (AID 2282955); conditions: HepG2 PBREM cis-reporter, Attagene multiplexed transcription; actives raise or lower the signal
In short: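 Cells were transfected with cis-element reporter units and treated for 24 h, after which RNA was extracted and reporter transcripts measured by RT-PCR and capillary electrophoresis.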

[2] = target: Paired box protein Pax-6 (Homo sapiens) (UniProt P26367); experiment: ATG_Pax6_CIS: Attagene CIS-FACTORIAL HepG2 Assay for human Paired Box 6 (PAX6) (AID 2282956); conditions: HepG2 CIS-FACTORIAL PAX6 reporter transcription, RNA readout; actives raise or lower the signal
In short: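 Transient MRTU transfection of HepG2 → compound exposure 24 h → TriZol RNA, oligo(dT) RT → PCR, 6-FAM primer extension, HpaI cut → capillary electrophoresis; activity fitted both directions against DMSO.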

[3] = ATG_PXRE_CIS: Attagene CIS-FACTORIAL HepG2 Assay for human Pregnane X Receptor Element (PXRE) (AID 2282957); conditions: HepG2 Attagene CIS-FACTORIAL PXRE reporter, mRNA; actives raise or lower the signal
In short: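 HepG2 cells transiently transfected with cis-regulated multiple reporter transcription units; endogenous factor activity measured as reporter mRNA 24 h after dosing. RT-PCR, fluorescent primer extension, HpaI digestion, capillary electrophoresis; bidirectional fit versus DMSO baseline.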

[4] = ATG_PPRE_CIS: Attagene CIS-FACTORIAL HepG2 Assay for human Peroxisome Proliferator-activated Response Element (PPRE) (AID 2282958); conditions: HepG2 PPRE cis-element reporter, Attagene transcription factor profiling; actives raise or lower the signal
In short: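 In this cell-based multiplex, a PPRE cis element drives a reporter sequence in transiently transfected HepG2 cells. Following 24 h treatment, labeled cDNA amplicons are sized and quantified by capillary electrophoresis, with DMSO defining baseline.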

[5] = ATG_RORE_CIS: Attagene CIS-FACTORIAL HepG2 Assay for human RAR-related Orphan Receptor Element (RORE) (AID 2282959); conditions: HepG2 Attagene cis-factorial RORE reporter, mRNA; actives raise or lower the signal
In short: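 Endogenous factor activity at a cis response element is read as reporter transcript levels in HepG2 cells, 24 h post-dose. Transcripts are quantified by RT-PCR with capillary electrophoresis, and data fitted in both directions against DMSO.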

[6] = ATG_Sox_CIS: Attagene CIS-FACTORIAL HepG2 Assay for human SRY-box transcription factor (SOX) (AID 2282960); conditions: HepG2 Attagene cis-factorial SOX reporter, mRNA; actives raise or lower the signal
In short: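 Measures mRNA induction of a SOX1-associated reporter in HepG2 after 24 h dosing. Fluorescently labelled RT-PCR fragments are separated by capillary electrophoresis, and gain or loss relative to DMSO control is fitted.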

[7] = target: Transcription factor Sp1 (Homo sapiens) (UniProt P08047); experiment: ATG_Sp1_CIS: Attagene CIS-FACTORIAL HepG2 Assay for human Specificity Protein 1 (Sp1) (AID 2282961); conditions: HepG2 Sp1 cis-reporter transcription, actives raise or lower the signal
In short: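 Cells: HepG2, transiently transfected with cis-regulated multiplexed reporters. Exposure: 24 h. Detection: reporter transcripts amplified, fluorescently labeled, restriction-digested and sized by capillary electrophoresis. Analysis: bidirectional fit relative to DMSO.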

[8] = ATG_SREBP_CIS: Attagene CIS-FACTORIAL HepG2 Assay for human Sterol Regulatory Element Binding (SREBP) (AID 2282962); conditions: HepG2 Attagene cis-factorial SREBP reporter, mRNA; actives raise or lower the signal
In short: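 Transfected HepG2 (cis-regulated reporter library, endogenous TFs) → compound 24 h → total RNA → oligo(dT) RT → reporter-specific PCR → FAM primer extension, HpaI cut → CE fluorescence. Fit bidirectional vs DMSO.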

[9] = target: Signal transducer and activator of transcription 3 (Homo sapiens) (UniProt P40763); experiment: ATG_STAT3_CIS: Attagene CIS-FACTORIAL HepG2 Assay for human Signal Transducer and Activator of Transcription 3 (STAT3) (AID 2282963); conditions: HepG2, Attagene cis-factorial STAT3 reporter transcription; actives raise or lower the signal
In short: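 Transcript-level reporter assay. HepG2 transient MRTU transfection, 24 h exposure, fluorescence detection after RT-PCR and CE; DMSO baseline.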

[10] = ATG_TA_CIS: Attagene CIS-FACTORIAL HepG2 Assay for human TA Basal Promoter (AID 2282964); conditions: HepG2 Attagene CIS-factorial TA basal promoter reporter; actives raise or lower the signal
In short: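 HepG2 cells transiently transfected with multiple reporter units under cis promoter elements, reporting endogenous transcription factor activity; this endpoint tracks the TA basal promoter as background control. Reporter mRNA after 24 h dosing measured by RT-PCR/capillary electrophoresis; bidirectional fits versus DMSO.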

Chain of Paired box protein Pax-6 (Homo sapiens) (P26367 whole entry, looked up): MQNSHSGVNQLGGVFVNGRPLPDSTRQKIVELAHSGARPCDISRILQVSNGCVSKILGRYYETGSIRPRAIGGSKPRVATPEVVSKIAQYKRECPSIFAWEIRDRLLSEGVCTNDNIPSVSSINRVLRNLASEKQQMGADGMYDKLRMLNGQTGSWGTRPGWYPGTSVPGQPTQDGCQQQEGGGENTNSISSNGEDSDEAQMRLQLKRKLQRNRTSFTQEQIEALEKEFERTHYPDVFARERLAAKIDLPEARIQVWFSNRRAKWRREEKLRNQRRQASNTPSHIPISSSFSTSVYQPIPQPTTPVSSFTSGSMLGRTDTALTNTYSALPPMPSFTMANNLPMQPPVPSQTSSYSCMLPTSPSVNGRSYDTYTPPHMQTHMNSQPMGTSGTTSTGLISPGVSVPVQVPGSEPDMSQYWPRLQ
Chain of Transcription factor Sp1 (Homo sapiens) (P08047 whole entry, looked up): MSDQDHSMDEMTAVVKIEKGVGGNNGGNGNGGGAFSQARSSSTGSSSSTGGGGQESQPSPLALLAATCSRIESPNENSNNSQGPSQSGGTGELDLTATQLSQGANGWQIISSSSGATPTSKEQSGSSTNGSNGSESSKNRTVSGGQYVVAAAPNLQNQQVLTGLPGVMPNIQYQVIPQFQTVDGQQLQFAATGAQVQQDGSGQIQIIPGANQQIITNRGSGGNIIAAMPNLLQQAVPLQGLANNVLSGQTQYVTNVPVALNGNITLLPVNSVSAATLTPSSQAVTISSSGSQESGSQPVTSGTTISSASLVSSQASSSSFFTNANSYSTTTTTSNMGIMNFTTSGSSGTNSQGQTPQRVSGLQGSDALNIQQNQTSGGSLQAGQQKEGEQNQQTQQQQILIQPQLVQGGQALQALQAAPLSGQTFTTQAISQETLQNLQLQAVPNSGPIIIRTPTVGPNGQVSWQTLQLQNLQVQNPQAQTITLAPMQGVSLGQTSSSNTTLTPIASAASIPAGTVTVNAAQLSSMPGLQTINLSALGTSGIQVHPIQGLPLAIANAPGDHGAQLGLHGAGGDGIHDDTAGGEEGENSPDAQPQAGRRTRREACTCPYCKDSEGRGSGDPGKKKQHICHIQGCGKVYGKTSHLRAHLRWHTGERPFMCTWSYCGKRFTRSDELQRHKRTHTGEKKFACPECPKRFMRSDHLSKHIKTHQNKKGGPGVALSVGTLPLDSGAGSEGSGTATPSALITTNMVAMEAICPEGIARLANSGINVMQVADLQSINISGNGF
Chain of Signal transducer and activator of transcription 3 (Homo sapiens) (P40763 whole entry, looked up): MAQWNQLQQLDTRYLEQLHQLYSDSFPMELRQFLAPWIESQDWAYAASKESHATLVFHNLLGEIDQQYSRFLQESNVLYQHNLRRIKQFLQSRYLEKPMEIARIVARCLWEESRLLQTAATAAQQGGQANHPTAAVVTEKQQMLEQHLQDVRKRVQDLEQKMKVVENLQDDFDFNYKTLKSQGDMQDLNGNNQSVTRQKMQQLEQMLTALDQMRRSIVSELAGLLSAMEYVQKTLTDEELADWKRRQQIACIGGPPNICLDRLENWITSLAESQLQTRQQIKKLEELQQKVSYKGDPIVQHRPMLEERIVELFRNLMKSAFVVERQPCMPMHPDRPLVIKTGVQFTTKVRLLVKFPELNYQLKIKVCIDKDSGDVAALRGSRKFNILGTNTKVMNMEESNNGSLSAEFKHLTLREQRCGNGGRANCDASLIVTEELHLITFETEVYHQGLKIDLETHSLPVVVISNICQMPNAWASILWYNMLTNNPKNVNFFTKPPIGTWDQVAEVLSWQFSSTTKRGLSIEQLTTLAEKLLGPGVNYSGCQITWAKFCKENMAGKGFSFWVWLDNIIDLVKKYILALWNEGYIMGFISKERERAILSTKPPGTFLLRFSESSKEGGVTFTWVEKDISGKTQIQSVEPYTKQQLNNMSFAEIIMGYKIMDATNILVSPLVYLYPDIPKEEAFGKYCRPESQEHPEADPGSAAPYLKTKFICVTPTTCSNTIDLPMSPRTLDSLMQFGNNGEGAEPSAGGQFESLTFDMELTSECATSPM

SMILES	outcome [1]	outcome [2]	AC50 [3]	AC50 [4]	outcome [5]	outcome [6]	AC50 [7]	outcome [7]	AC50 [8]	outcome [8]	outcome [9]	outcome [10]	outcome [3]	outcome [4]	AC50 [2]	AC50 [5]	AC50 [10]	AC50 [1]	AC50 [6]	AC50 [9]
CC(C)(C)c1cc(C(C)(C)C)c(O)c(C(C)(C)C)c1	inactive	inactive	3.08 µM (active) and 6.33 µM (active)	416 nM (active) and 8.82 µM (active)	inactive	inactive	80.6 µM (active)	inactive	11.7 µM (active)	inactive	inactive	inactive								
O=C(OCCOCCOC(=O)c1ccccc1)c1ccccc1	inactive	inactive			inactive	inactive		inactive		inactive	inactive	inactive	inactive	inactive						
CCCCOCCO	inactive	inactive			inactive	inactive		inactive		inactive	inactive	inactive	inactive	inactive						
Cc1cc(C)c(O)c(C)c1	inactive	inactive			inactive	inactive		inactive		inactive	inactive	inactive	inactive	inactive						
Nc1cccc2c(N)cccc12	inactive	inactive			inactive	inactive		inactive		inactive	inactive	inactive	inactive	inactive						
CCc1nn(C2CCCCC2)c2cc(C3(C#N)CCC(C(=O)O)CC3)ccc12 (stereo unspecified)	inactive			438 nM (active)		inactive		inactive	65.5 µM (active)		inactive		inactive		100 µM (active)	32.4 µM (active)	69.9 µM (active)			
CCCCC[C@H](O)CC(=O)CCc1ccc(O)c(OC)c1	inactive	inactive	18.1 µM (active)		inactive	inactive	166 µM (active)			inactive	inactive	inactive		inactive						
COc1cc(CCC(=O)CC(=O)CCc2ccc(O)c(OC)c2)ccc1O	inactive	inactive	8.44 µM (active)		inactive	inactive		inactive		inactive	inactive	inactive		inactive						
O=C(O)Cc1cc(I)c(Oc2cc(I)c(O)c(I)c2)c(I)c1		inactive		4.68 µM (active) and 13.3 µM (active)			31.3 µM (active) and 17 µM (active)		4.05 µM (active) and 5.53 µM (active)		inactive	inactive	inactive		67 µM (active)	53.6 µM (active) and 10.8 µM (active)	84.2 µM (active)	113 µM (active) and 17.5 µM (active)	23.4 µM (active) and 18.1 µM (active)	
O=C1OC2(c3ccccc31)c1cc(Br)c(O)c(Br)c1Oc1c2cc(Br)c(O)c1Br	inactive	inactive	25.8 µM (active) and 5.86 µM (active)			inactive		inactive		inactive	inactive	inactive		inactive		74.9 µM (active) and 46.2 µM (active)		52.2 µM (active)		
CCCCCCCCCCCCCC[N+](C)(C)C	inactive	inactive			inactive	inactive		inactive	6.57 µM (active) and 2.76 µM (active)		inactive	inactive	inactive	inactive						18.1 µM (active)
CCCCCCCCOC(=O)CCCCCCCCC(=O)OCCCCCCCC	inactive	inactive			inactive	inactive		inactive		inactive	inactive	inactive	inactive	inactive						
COc1ccc([N+](=O)[O-])cc1N	inactive	inactive			inactive	inactive		inactive		inactive	inactive	inactive	inactive	inactive						
Cc1ccc(S(=O)(=O)O)c(C)c1	inactive	inactive	27.3 µM (active)			inactive		inactive		inactive	inactive	inactive	inactive	inactive						
CCCOc1sc(C(=O)N2CCC(c3cc(CN)ccc3F)CC2)c(C)c1Br	inactive	inactive	2.09 µM (active)		inactive	inactive		inactive	3.7 µM (active)		inactive	inactive		inactive						
CCOC(=O)CC(O)(CC(=O)OCC)C(=O)OCC	inactive	inactive	50.4 µM (active)		inactive	inactive		inactive		inactive	inactive	inactive	inactive							
O=C(O)c1ccccc1C(c1ccc(O)cc1)c1ccc(O)cc1	inactive	inactive	44.9 µM (active) [middle of 4 runs]		inactive	inactive		inactive		inactive	inactive	inactive		inactive						
